# The source made the active and inactive calls. How the calls were made is not given here.
# Target: Pantothenate synthetase (Mycobacterium tuberculosis (strain ATCC 25618 / H37Rv)) (UniProt P9WIL5)
# Experiment: Recombinant Mtb pantothenate synthetase (PanC) inhibitors, coupled enzyme, confirmatory (AID 375);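 further: 0% = full reaction with vehicle and 100% = no enzyme background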
# Settings: coupled enzyme assay; at 10 µM, hits give high values
# Pantothenate synthetase (Mycobacterium tuberculosis (strain ATCC 25618 / H37Rv)), sequence (P9WIL5 whole entry, looked up): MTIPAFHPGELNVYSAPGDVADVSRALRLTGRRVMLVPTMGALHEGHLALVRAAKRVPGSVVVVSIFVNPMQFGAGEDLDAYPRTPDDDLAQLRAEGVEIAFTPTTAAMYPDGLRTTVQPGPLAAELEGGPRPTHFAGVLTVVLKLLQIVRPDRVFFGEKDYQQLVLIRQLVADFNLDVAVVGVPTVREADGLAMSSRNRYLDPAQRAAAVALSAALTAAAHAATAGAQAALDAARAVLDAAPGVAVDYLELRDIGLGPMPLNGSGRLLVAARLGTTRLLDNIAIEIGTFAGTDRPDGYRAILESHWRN
row,Structure (SMILES),inhibition
1,COc1ccc(N2CCN(C(=O)CSc3ncnc4c3cnn4-c3ccccc3C)CC2)cc1,0% (inactive)
2,CC1=NC(Nc2nc(C)c3ccccc3n2)=NC(C)(C)C1,0% (inactive)
3,COC(=O)c1ccccc1S(=O)(=O)NC(=O)c1ccccc1,0% (inactive)
4,CCN(Cc1cc2cc(OC)ccc2[nH]c1=O)C(=O)Cc1ccc(OC)cc1,0% (inactive)
5,CCOC(=O)C1=C(C)NC(C)=C(C(=O)OC)C1c1cccc(Cl)c1Cl (configuration not stated),4% (inactive)
6,CSc1nnc(-c2cnccn2)n1Cc1ccccc1,0% (inactive)
7,Cc1cc(C)nc(N2CCC(C(=O)NCc3cccc(C(F)(F)F)c3)CC2)n1,3% (inactive)
8,CC(=O)Nc1ccc(OC(=O)c2cccnc2)cc1,0% (inactive)
9,O=C(c1ccc(Cl)cc1)N(Cc1cccs1)C1CCS(=O)(=O)C1 (configuration not stated),0% (inactive)
10,O=C(/C=N/O)Nc1cccnc1,0% (inactive)
11,CCOC(=O)C1CCCN(c2nc3ccccc3nc2C(C#N)C(=O)NCc2ccccc2)C1 (configuration not stated),0% (inactive)
12,O=C(CN1CCN(Cc2ccccc2)CC1)NCC1COc2ccccc2O1 (configuration not stated),0% (inactive)
13,CCOC(=O)N1CCN(C(=O)c2csc3c2CCCCC3)CC1,0% (inactive)
14,CCOC(=O)C1CCN(c2c(NC3CCCc4ccccc43)c(=O)c2=O)CC1 (configuration not stated),2% (inactive)
15,N#CCCN(C(=O)Nc1ccc(Cl)cc1)c1ccccc1,1% (inactive)
16,c1ccc(CCc2nn3c(Cn4cnc5ccccc54)nnc3s2)cc1,5% (inactive)
17,Cc1ccc(C2Nc3ccccc3-c3nc4ccccc4n32)o1 (configuration not stated),0% (inactive)

# From PubChem BioAssay
